The values below come from PubChem BioAssay (NCI).

A short description of the assay: NCI Yeast Anticancer Drug Screen. Data for the mlh1 strain (AID 171).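 Further: 0% = growth of vehicle-treated control cultures of the same strain.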 To be noted: S. cerevisiae mlh1 strain growth inhibition, active compounds read high. The procedure: Growth inhibition of yeast strains with defined genetic alterations is measured as a screen for potential anti-cancer activity. Selected strains with alterations in DNA damage repair or cell cycle control were exposed to compounds and growth inhibition was measured relative to vehicle treated controls. The strain used in this assay is mlh1

Each structure is given as a SMILES string. About 79,000 compounds went through this panel and 15% of them were active in at least one assay; those are over-represented in the sample as a whole. Values without a mark were called inactive. The source made the active and inactive calls. No stated cut-off is given here; in the data, active means growth inhibition above about 70%; inactive means the rest.

Turning to `Cc1oc2ccccc2c(=O)c1Cn1nnc2ccccc21`, the growth inhibition reads like this: (at 1.2 µM) -1%; (at 3.7 µM) -2%; (at 11.0 µM) -2%; (at 33.0 µM) 1%; (at 100.0 µM) 43%.
For `CCCCCCCCCCCCCCN`, the growth inhibition is, setting by setting: (at 1.2 µM) -3%; (at 3.7 µM) 8%; (at 11.0 µM) 2%; (at 33.0 µM) 16%; (at 100.0 µM) 98% (active).
For `O=C1C(CCSc2ccccc2)C(=O)N(c2ccccc2)C1c1ccccc1` (stereo not given), the growth inhibition was 1% (at 1.2 µM); -14% (at 3.7 µM); 28% (at 11.0 µM); 95% (active) (at 33.0 µM); 90% (active) (at 100.0 µM).
In the same order, the values of `O=c1c2ccccc2nc(-c2ccc(Cl)cc2)n1O` are 72% (active), 90% (active), 93% (active), 92% (active) and 94% (active).
In the case of `Cc1cc2nc3ccccc3n2c2ccccc12`, the growth inhibition was -33% (at 1.2 µM); -27% (at 3.7 µM); -7% (at 11.0 µM); 53% (at 33.0 µM); 80% (active) (at 100.0 µM).
The like results for `COc1ccc2cc(C(C)C(=O)N3CCOC3=O)ccc2c1` (stereo not given) were, in that order, 21%, 10%, 11%, 21% and 64%.
Consider `O=c1[nH]c2c([N+](=O)[O-])cccc2c2ccccc12`, for which the growth inhibition is, setting by setting: (at 1.2 µM) -2%; (at 3.7 µM) -2%; (at 11.0 µM) 0%; (at 33.0 µM) 18%; (at 100.0 µM) 88% (active).
In the case of `O=C1c2cccc3cccc(c23)C(=O)N1O`, the growth inhibition was -11% (at 1.2 µM); -10% (at 3.7 µM); 0% (at 11.0 µM); 57% (at 33.0 µM); 90% (active) (at 100.0 µM).
